# The list is not random: actives were taken first. Their share in the collection is about 3.4%.
# PP5 primary = PP5 (human) phosphatase inhibition | purified PP5c, OMFP substrate fluorescence | inhibition, % at 6.7 µM | 0.18% of 320,000 active | AID 1987;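 active = inhibition above the campaign's mean inhibition across all tested compounds plus 3 SD, cut at about 9.5% in these data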;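 note: 0% = DMSO only and 100% = 100 µM cantharidin control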
# PAFAH1B2 inh = inhibitors of human PAFAH1B2; P68402; recombinant PAFAH1B2, FP-rhodamine activity probe, fluorescence polarization; inhibition, % at 3.39 µM; 1.2% of 340,000 active; AID 492953;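 active = inhibition above the mean of all tested compounds plus 3 SD, cut at about 24% in these data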;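 note: 0% = enzyme with DMSO and 100% = wells lacking PAFAH1B2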
# Target sequence (P68402 whole entry, looked up): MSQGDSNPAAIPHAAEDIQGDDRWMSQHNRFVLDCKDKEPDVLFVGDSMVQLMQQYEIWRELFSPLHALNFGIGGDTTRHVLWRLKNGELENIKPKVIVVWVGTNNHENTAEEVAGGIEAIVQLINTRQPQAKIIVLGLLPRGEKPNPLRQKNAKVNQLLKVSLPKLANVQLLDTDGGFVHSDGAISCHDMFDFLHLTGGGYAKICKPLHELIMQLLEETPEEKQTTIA
# pPAFAH inh = inhibitors of human plasma PAF acetylhydrolase (pPAFAH) | recombinant pPAFAH, FP-rhodamine probe fluorescence polarization | Q13093 | inhibition, % at 3.39 µM | 1.5% of 330,000 active;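 active = inhibition above the mean inhibition across the screen plus 3 SD, cut at about 25% in these data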;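 note: inhibitors block binding of the rhodamine activity-based probe so polarization drops; 0% = enzyme with DMSO and 100% = wells lacking pPAFAH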
# PP1 counter = counter-screen for PP5 inhibitors: inhibitors of human PP1-alpha. purified PP1alpha, OMFP fluorescence. inhibition, % at 6.7 µM. 0.9% of 320,000 active. AID 2235;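 active = inhibition above the mean inhibition of all tested compounds plus 3 SD, computed separately for each screening campaign, cut at about 15% in these data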
# PAFAH2 inh = inhibitors of human PAFAH2. inhibition, % at 3.39 µM. Q99487. recombinant PAFAH2, FP-rhodamine activity probe, fluorescence polarization. AID 492956. 0.99% of 340,000 active;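 active = inhibition above the mean over all tested compounds plus 3 SD, cut at about 30% in these data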;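 note: inhibitors block probe labeling of enzyme so polarization drops; 0% = enzyme with DMSO and 100% = wells lacking PAFAH2 protein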
# PAFAH1B3 inh = PAFAH1B3 (human) inhibition; Q15102; recombinant PAFAH1B3, FP-rhodamine probe, fluorescence polarization; inhibition, % at 3.39 µM; 0.28% of 340,000 active;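 active = inhibition above the screen-wide average of all tested compounds plus 3 SD, cut at about 25% in these data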;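 note: 0% = enzyme with DMSO only and 100% = wells lacking PAFAH1B3 protein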
# Target sequence (Q15102 whole entry, looked up): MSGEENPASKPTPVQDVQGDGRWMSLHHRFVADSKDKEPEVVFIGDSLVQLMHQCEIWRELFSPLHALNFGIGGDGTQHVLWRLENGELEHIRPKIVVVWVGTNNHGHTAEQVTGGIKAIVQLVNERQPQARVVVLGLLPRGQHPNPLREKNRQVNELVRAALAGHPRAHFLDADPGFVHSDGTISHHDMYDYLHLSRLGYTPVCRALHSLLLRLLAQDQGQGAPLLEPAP
# Numbers without * were called inactive; nt = no result given.
SMILES,PP5 primary,PAFAH1B2 inh,pPAFAH inh,PP1 counter,PAFAH2 inh,PAFAH1B3 inh
CCS(=O)(=O)c1ccc(O)c(NC(=O)COc2ccc(Br)cc2)c1,0.6,33.9*,5.4,-1.2,79.9*,3.3
Cc1cc(Cl)ccc1NC(=O)CSc1n[nH]c(N)n1,1.8,2.0,-1.1,1.1,0.6,11.3
COc1ccc(C(=O)OCc2ccc(C)cc2)cc1S(=O)(=O)N1CCOCC1,3.6,7.7,4.4,-3.5,11.9,1.3
COC(=O)CSc1ccc(S(=O)(=O)N2CCC(C)CC2)cc1[N+](=O)[O-],0.8,27.5*,1.7,2.1,-3.9,-4.7
CN(C)c1nc(Cl)nc2c1nc(Cl)n2C1CCCCO1 (configuration not stated),nt,3.1,nt,nt,2.8,5.3
O=C(O)c1ccc2c(c1)C1C=CCC1C(c1cc3c(cc1Br)OCO3)N2 (configuration not stated),-1.4,-1.2,8.0,-1.6,8.9,3.5
Cc1ccccc1C1C(C#N)=C2N=C(N)c3c(sc4c3CCCCC4)N2C2=C1C(=O)CC(C)(C)C2 (configuration not stated),3.3,2.5,9.4,15.3*,22.5,3.7
COc1cccc(/C=N/n2c(N)c(S(=O)(=O)c3cccs3)c3nc4ccccc4nc32)c1OC,0.0,-3.6,3.4,-3.1,-14.3,-2.9
CCn1c(C)cc(/C=C2/SC(=S)NC2=O)c1C,-1.0,-1.3,16.6,1.7,8.0,-8.7
CCOc1ccc(NS(=O)(=O)c2cc3c4c(c2)C(C)C(=O)N4CCC3)cc1 (configuration not stated),1.1,2.4,25.9*,3.7,2.7,4.5
COCc1nnc(NC(=O)c2ccc(S(=O)(=O)N3CCCc4ccccc43)cc2)o1,0.8,5.5,6.0,17.1*,8.3,2.4
CC(NS(=O)(=O)c1ccccc1Cl)C1CC2CCC1C2 (configuration not stated),0.4,26.1*,3.4,-1.5,-8.9,0.3
CC(=O)NC(CCS(C)(=O)=O)C(=O)Nc1ccc(Cl)c(Cl)c1 (configuration not stated),2.1,-1.2,27.3*,7.3,1.5,-5.6
Cc1ccc(C(=O)NCc2cccnc2)cc1S(=O)(=O)Nc1ccccc1,0.2,0.2,26.9*,1.0,12.8,-7.0
Nc1nc(-c2ccc(NC(=O)c3ccco3)cc2)cs1,0.7,4.6,3.7,3.7,10.6,7.7
CCC(C)NS(=O)(=O)c1ccc(NC(=O)C(Sc2ccccc2)c2ccccc2)cc1 (configuration not stated),4.0,-26.4,-24.1,1.5,-70.4,-44.6
Cc1ccc(CNC(=O)COC(=O)c2cc3c(s2)CCC(C)C3)cc1 (configuration not stated),4.8,-1.2,-0.8,2.4,3.2,5.9
Cc1onc(-c2ccccc2Cl)c1C(=O)Oc1cccc2cccnc12,-0.2,8.8,4.2,-0.6,4.6,6.3
Cc1cccc(CCNC(=O)CNS(=O)(=O)c2ccc3nc(C)sc3c2)c1,0.6,5.2,3.1,-0.8,-0.2,1.7
O=c1[nH]c(CSc2nc3ccccc3o2)nc2c1cnn2-c1ccccc1,0.8,9.5,-0.9,16.4*,-7.7,-6.1
CSCCNC(=O)Nc1c(-c2c(Cl)cccc2Cl)noc1C,-1.1,2.8,4.7,-3.9,-9.2,8.6
O=C(NNC(=S)NC(=O)C12CC3CC(CC(C3)C1)C2)c1ccncc1,0.6,45.4*,1.8,1.9,11.7,2.5
CC(C)C[C@H](NC(=O)C1CC(=O)N(c2ccc3c(c2)OCO3)C1)C(=O)NC1CCCCC1 (some centres not stated),3.2,4.6,3.3,1.9,-1.0,4.4
CCCOc1ccc(C(=O)O/N=C(\CC)c2ccc(C)cc2)cc1,-1.3,-3.7,20.4,1.9,-4.0,-1.5
CC1(OC(=O)CCc2ccccc2)C(=O)C=C2C=C(C3CC3)OC=C2C1=O (configuration not stated),-0.5,nt,32.9*,4.0,nt,nt
SMILES,PP5 primary,PAFAH1B2 inh,pPAFAH inh,PP1 counter,PAFAH2 inh,PAFAH1B3 inh
CCn1cnc2cc(NCc3ccncc3)ccc21,-0.3,-0.6,-8.2,-3.0,-0.7,5.2
O=C1C2N=NN(CC(=O)N3N=C(c4ccccc4)CC3c3ccc([N+](=O)[O-])cc3)C2C(=O)N1c1ccccc1 (configuration not stated),-0.2,nt,-0.4,16.4*,nt,nt
Cc1ccc(S(=O)(=O)CCC(=O)NCCN2C(=O)S/C(=C/c3ccc(F)cc3)C2=O)cc1,1.9,32.8*,5.2,3.4,5.5,4.4
O=C(NN1C(=O)/C(=C/c2cccnc2)SC1=S)C(c1ccccc1)c1ccccc1,1.3,26.6*,12.0,7.6,6.5,3.6
Cc1ccc(S(=O)(=O)N2CCC(C)CC2)cc1[N+](=O)[O-],nt,18.7,nt,nt,-10.2,-3.0
Cc1ccc(Sc2ccc(NC(=O)CCN3C(=O)NC4(CCCC4)C3=O)cc2)c(C)c1,6.1,6.8,31.8*,3.5,38.1*,2.3
O=C(O)c1cc(NS(=O)(=O)c2ccc(F)cc2)cc(NS(=O)(=O)c2ccc(F)cc2)c1,nt,42.4*,15.4,nt,31.8*,4.7
COc1cc(C[C@@H](C)[C@@H](C)Cc2ccc(O)c(OC)c2)ccc1O,nt,26.5*,1.2,nt,8.1,2.0
O=C(O)CSc1cc(NS(=O)(=O)c2ccc(Br)cc2)c2ccccc2c1O,2.4,52.0*,16.3,4.1,41.9*,63.3*
CCN(CC)c1ccc(/C=N/NC(=O)CNC(=O)C2COc3ccccc3O2)c(O)c1 (configuration not stated),3.0,4.7,19.1,3.3,9.3,11.3
CC1CCN(S(=O)(=O)c2cccc(C(N)=O)c2)CC1,0.0,25.9*,-0.8,0.0,2.5,0.2
O=C(O)c1[nH]c2ccccc2c1C(c1cc(Br)ccc1O)c1c(C(=O)O)[nH]c2ccccc12,2.1,94.4*,14.8,0.3,12.9,3.3
CN(Cc1ccccn1)C(=O)C1CCC(=O)N(CCc2ccc(Cl)cc2)C1 (configuration not stated),2.8,7.3,4.3,-2.2,-3.2,4.1
COC(=O)c1cccc(S(=O)(=O)N2CCC(C)CC2)c1,2.9,26.3*,7.6,0.3,-3.5,-4.7
CCN(CC)c1ccc(NC(=O)c2ccc3c(c2)c(C)c(C)n3C)cc1,3.4,1.6,11.7,16.9*,-10.3,13.1
Cc1ccc(CCNC(=O)C2CCCN(S(=O)(=O)c3c(C)noc3/C=C/N(C)C)C2)cc1 (configuration not stated),-1.1,36.2*,11.0,6.8,6.6,3.1
CCCOc1ccc(N2C(=O)CC(SCCc3nc4ccccc4[nH]3)C2=O)cc1 (configuration not stated),-0.1,1.1,2.0,11.6,-1.5,-3.5
CC1CN(Cc2ccco2)C(=S)NC1=O (configuration not stated),nt,9.3,nt,nt,3.6,5.4
CC(C)=NOC(=O)c1ccc(-c2ccccc2)cc1,-0.9,-2.7,30.2*,-3.5,13.3,8.1
CSc1nc(N)nc(SCCS(=O)(=O)c2ccc(Cl)cc2)c1C#N,0.6,25.3*,-3.6,1.0,-3.3,-8.4
O=C(NN1C(=O)/C(=C\c2cccnc2)SC1=S)C(c1ccccc1)c1ccccc1,0.1,29.4*,12.9,7.6,7.3,5.5
CCOC(=O)Cn1nc(NC(=O)COc2ccc(F)cc2)cc1C,2.3,12.9,0.4,-3.9,2.8,1.5
Nc1cccc2c1C(=O)N(C(=O)/C=C/c1ccc(F)cc1)C2=O,-1.8,3.9,0.4,-1.3,1.5,4.3

# Bioassay records as filed in PubChem BioAssay.
